Compounds without any hit were thinned out: in the full panel of roughly 83,000, 20% have a hit.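 The endpoint reported here, percent growth, reads 100 for growth as untreated, 0 for no net growth and -100 for all cells dead.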 A number with no mark means an inactive call. Calls of active or inactive are those of the source. The calls were made as follows: active = growth percent below 10; inactive = the rest.
Columns and labels:
Test in all cases: NCI-60 one-dose screen, 48 h (100 = growth as untreated, 0 = no growth, -100 = all killed)
Conditions in all cases: 10 µM unless noted
SR leukemia = test system: SR leukemia
RPMI-8226 leukemia = test system: RPMI-8226 leukemia
OVCAR-8 ovarian = test system: OVCAR-8 ovarian
OVCAR-5 ovarian = test system: OVCAR-5 ovarian
OVCAR-4 ovarian = test system: OVCAR-4 ovarian
SK-OV-3 ovarian = test system: SK-OV-3 ovarian
IGROV1 ovarian = test system: IGROV1 ovarian
OVCAR-3 ovarian = test system: OVCAR-3 ovarian
HS 578T breast = test system: HS 578T breast
NCI/ADR-RES ovarian = test system: NCI/ADR-RES ovarian
T-47D breast = test system: T-47D breast
BT-549 breast = test system: BT-549 breast
MDA-MB-435 melanoma = test system: MDA-MB-435 melanoma
SW-620 colon = test system: SW-620 colon
MCF7 breast = test system: MCF7 breast
HCT-116 colon = test system: HCT-116 colon
HCC-2998 colon = test system: HCC-2998 colon
KM12 colon = test system: KM12 colon

COC1C/C(=N\O)C2OC(c3ccccc3)OCC2O1 (configuration not stated)
growth (SR leukemia): 109% | growth (RPMI-8226 leukemia): 104% | growth (OVCAR-8 ovarian): 114% | growth (OVCAR-5 ovarian): 109% | growth (OVCAR-4 ovarian): 104% | growth (SK-OV-3 ovarian): 100% | growth (IGROV1 ovarian): 109% | growth (OVCAR-3 ovarian): 110% | growth (HS 578T breast): 106% | growth (NCI/ADR-RES ovarian): 103% | growth (T-47D breast): 103% | growth (BT-549 breast): 105% | growth (MDA-MB-435 melanoma): 102% | growth (SW-620 colon): 105% | growth (MCF7 breast): 102% | growth (HCT-116 colon): 97.9% | growth (HCC-2998 colon): 110% | growth (KM12 colon): 121%

O=C1CC(c2nc3ccccc3[nH]2)CN1C1CCCCC1 (configuration not stated)
growth (SR leukemia): 97.4% | growth (RPMI-8226 leukemia): 106% | growth (OVCAR-8 ovarian): 95.2% | growth (OVCAR-5 ovarian): 108% | growth (OVCAR-4 ovarian): 102% | growth (SK-OV-3 ovarian): 101% | growth (IGROV1 ovarian): 108% | growth (OVCAR-3 ovarian): 110% | growth (HS 578T breast): 102% | growth (NCI/ADR-RES ovarian): 94.2% | growth (T-47D breast): 95.6% | growth (BT-549 breast): 97.7% | growth (MDA-MB-435 melanoma): 107% | growth (SW-620 colon): 106% | growth (MCF7 breast): 89.7% | growth (HCT-116 colon): 109% | growth (HCC-2998 colon): 98.7% | growth (KM12 colon): 107%

COc1cccc(-c2nc3sccn3c2-c2ccnc(NCCCNS(=O)(=O)c3ccc(Cl)cc3)c2)c1
growth (SR leukemia): 50% | growth (RPMI-8226 leukemia): 9.05% (active) | growth (OVCAR-8 ovarian): 31.1% | growth (OVCAR-5 ovarian): 90.6% | growth (OVCAR-4 ovarian): 43.1% | growth (SK-OV-3 ovarian): 75.3% | growth (IGROV1 ovarian): 42% | growth (OVCAR-3 ovarian): 51.3% | growth (HS 578T breast): 65.3% | growth (NCI/ADR-RES ovarian): 26.9% | growth (T-47D breast): 2.4% (active) | growth (BT-549 breast): 34.4% | growth (MDA-MB-435 melanoma): 38.4% | growth (SW-620 colon): 58.3% | growth (MCF7 breast): 34.6% | growth (HCT-116 colon): 44% | growth (HCC-2998 colon): 66.5% | growth (KM12 colon): 43.5%

c1ccc2sc(SCCCn3ccnc3)nc2c1
growth (SR leukemia): 87.9% | growth (RPMI-8226 leukemia): 79% | growth (OVCAR-8 ovarian): 88.2% | growth (OVCAR-5 ovarian): 118% | growth (OVCAR-4 ovarian): 93.2% | growth (SK-OV-3 ovarian): 90.2% | growth (IGROV1 ovarian): 103% | growth (OVCAR-3 ovarian): 86.4% | growth (HS 578T breast): 102% | growth (NCI/ADR-RES ovarian): 94.2% | growth (T-47D breast): 75.5% | growth (BT-549 breast): 96.8% | growth (MDA-MB-435 melanoma): 97.6% | growth (SW-620 colon): 97.4% | growth (MCF7 breast): 88.1% | growth (HCT-116 colon): 92.5% | growth (HCC-2998 colon): 94.1% | growth (KM12 colon): 97.8%

COc1cnc2c(c1)C(=O)c1c-2n(CCCN2CCN(C)CC2)c(=O)c2cc([N+](=O)[O-])ccc12
growth (SR leukemia): -23.6% (active) | growth (RPMI-8226 leukemia): -41.6% (active) | growth (OVCAR-8 ovarian): -21.9% (active) | growth (OVCAR-5 ovarian): 111% | growth (OVCAR-4 ovarian): -81.7% (active) | growth (SK-OV-3 ovarian): 86.6% | growth (IGROV1 ovarian): -55.2% (active) | growth (OVCAR-3 ovarian): -84.6% (active) | growth (HS 578T breast): 94.8% | growth (NCI/ADR-RES ovarian): -2.68% (active) | growth (T-47D breast): -57.2% (active) | growth (BT-549 breast): -54.6% (active) | growth (MDA-MB-435 melanoma): -93.8% (active) | growth (SW-620 colon): -73% (active) | growth (MCF7 breast): -40.1% (active) | growth (HCT-116 colon): -83.8% (active) | growth (HCC-2998 colon): 95.1% | growth (KM12 colon): -29% (active)

O=C1/C(=C\c2cn(C(=O)c3ccc(Cl)cc3)c3ccccc23)c2ccccc2N1c1c(Cl)cccc1Cl
growth (SR leukemia): 99.6% | growth (RPMI-8226 leukemia): 101% | growth (OVCAR-8 ovarian): 113% | growth (OVCAR-5 ovarian): 94.3% | growth (OVCAR-4 ovarian): 99.5% | growth (SK-OV-3 ovarian): 116% | growth (IGROV1 ovarian): 99.2% | growth (OVCAR-3 ovarian): 116% | growth (HS 578T breast): 107% | growth (NCI/ADR-RES ovarian): 99.7% | growth (T-47D breast): 92.5% | growth (BT-549 breast): 107% | growth (MDA-MB-435 melanoma): 116% | growth (SW-620 colon): 105% | growth (MCF7 breast): 95.7% | growth (HCT-116 colon): 94.1% | growth (HCC-2998 colon): 102% | growth (KM12 colon): 111%

CCOC(=O)c1cnc2ccc(Br)cc2c1Nc1cccc(S(=O)(=O)NC)c1
growth (SR leukemia): 124% | growth (RPMI-8226 leukemia): 110% | growth (OVCAR-8 ovarian): 101% | growth (OVCAR-5 ovarian): 100% | growth (OVCAR-4 ovarian): 82.4% | growth (SK-OV-3 ovarian): 96.2% | growth (IGROV1 ovarian): 89.5% | growth (OVCAR-3 ovarian): 104% | growth (HS 578T breast): 95.8% | growth (NCI/ADR-RES ovarian): 80.4% | growth (T-47D breast): 86% | growth (BT-549 breast): 101% | growth (MDA-MB-435 melanoma): 105% | growth (SW-620 colon): 91.9% | growth (MCF7 breast): 91.3% | growth (HCT-116 colon): 84.7% | growth (HCC-2998 colon): 97% | growth (KM12 colon): 98.7%

COc1cc(/C=C2\CN(C(=O)CCN3CCC(=NO)CC3)C/C(=C\c3cc(OC)c(OC)c(OC)c3)C2=O)cc(OC)c1OC
growth (SR leukemia): 9.11% (active) | growth (RPMI-8226 leukemia): -40.1% (active) | growth (OVCAR-8 ovarian): 1.55% (active) | growth (OVCAR-5 ovarian): -65.4% (active) | growth (OVCAR-4 ovarian): -82.4% (active) | growth (SK-OV-3 ovarian): -7.89% (active) | growth (IGROV1 ovarian): -53.4% (active) | growth (OVCAR-3 ovarian): -97.6% (active) | growth (HS 578T breast): 6.39% (active) | growth (NCI/ADR-RES ovarian): 9.97% (active) | growth (T-47D breast): 4.37% (active) | growth (BT-549 breast): -81.4% (active) | growth (MDA-MB-435 melanoma): -81.9% (active) | growth (SW-620 colon): -74.5% (active) | growth (MCF7 breast): -54.3% (active) | growth (HCT-116 colon): -56.7% (active) | growth (HCC-2998 colon): -79.8% (active) | growth (KM12 colon): -83.9% (active)

O=C1/C(=C/c2ccc(F)cc2)CN(C(=O)CCN2CCC(=NO)CC2)C/C1=C\c1ccc(F)cc1
growth (SR leukemia): 4.41% (active) | growth (RPMI-8226 leukemia): -37.6% (active) | growth (OVCAR-8 ovarian): 5.09% (active) | growth (OVCAR-5 ovarian): -53.9% (active) | growth (OVCAR-4 ovarian): -18.7% (active) | growth (SK-OV-3 ovarian): -0.984% (active) | growth (IGROV1 ovarian): -29.2% (active) | growth (OVCAR-3 ovarian): -60% (active) | growth (HS 578T breast): 11.4% | growth (NCI/ADR-RES ovarian): 12.5% | growth (T-47D breast): -18.9% (active) | growth (BT-549 breast): -26.6% (active) | growth (MDA-MB-435 melanoma): -49.9% (active) | growth (SW-620 colon): -56.5% (active) | growth (MCF7 breast): -48.6% (active) | growth (HCT-116 colon): -65.6% (active) | growth (HCC-2998 colon): -83.3% (active) | growth (KM12 colon): -77.2% (active)
